The whole screen tested about 310,000 compounds, of which about 14,000 (4.5%) showed an effect of 50% or more. Effects have a minus sign here. The entries come from a sample that favours strong results as a whole.
Biological target: human ether-à-go-go-related gene (hERG) potassium channel (human, UniProt Q12809)
Assay: primary screen, population patch clamp on CHO cells stably expressing hERG; higher = less effect of the substance
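Further: peak tail current of the secondary pulse compared with the same well before compound.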

Chain of human ether-à-go-go-related gene (hERG) potassium channel (Q12809 whole entry, looked up): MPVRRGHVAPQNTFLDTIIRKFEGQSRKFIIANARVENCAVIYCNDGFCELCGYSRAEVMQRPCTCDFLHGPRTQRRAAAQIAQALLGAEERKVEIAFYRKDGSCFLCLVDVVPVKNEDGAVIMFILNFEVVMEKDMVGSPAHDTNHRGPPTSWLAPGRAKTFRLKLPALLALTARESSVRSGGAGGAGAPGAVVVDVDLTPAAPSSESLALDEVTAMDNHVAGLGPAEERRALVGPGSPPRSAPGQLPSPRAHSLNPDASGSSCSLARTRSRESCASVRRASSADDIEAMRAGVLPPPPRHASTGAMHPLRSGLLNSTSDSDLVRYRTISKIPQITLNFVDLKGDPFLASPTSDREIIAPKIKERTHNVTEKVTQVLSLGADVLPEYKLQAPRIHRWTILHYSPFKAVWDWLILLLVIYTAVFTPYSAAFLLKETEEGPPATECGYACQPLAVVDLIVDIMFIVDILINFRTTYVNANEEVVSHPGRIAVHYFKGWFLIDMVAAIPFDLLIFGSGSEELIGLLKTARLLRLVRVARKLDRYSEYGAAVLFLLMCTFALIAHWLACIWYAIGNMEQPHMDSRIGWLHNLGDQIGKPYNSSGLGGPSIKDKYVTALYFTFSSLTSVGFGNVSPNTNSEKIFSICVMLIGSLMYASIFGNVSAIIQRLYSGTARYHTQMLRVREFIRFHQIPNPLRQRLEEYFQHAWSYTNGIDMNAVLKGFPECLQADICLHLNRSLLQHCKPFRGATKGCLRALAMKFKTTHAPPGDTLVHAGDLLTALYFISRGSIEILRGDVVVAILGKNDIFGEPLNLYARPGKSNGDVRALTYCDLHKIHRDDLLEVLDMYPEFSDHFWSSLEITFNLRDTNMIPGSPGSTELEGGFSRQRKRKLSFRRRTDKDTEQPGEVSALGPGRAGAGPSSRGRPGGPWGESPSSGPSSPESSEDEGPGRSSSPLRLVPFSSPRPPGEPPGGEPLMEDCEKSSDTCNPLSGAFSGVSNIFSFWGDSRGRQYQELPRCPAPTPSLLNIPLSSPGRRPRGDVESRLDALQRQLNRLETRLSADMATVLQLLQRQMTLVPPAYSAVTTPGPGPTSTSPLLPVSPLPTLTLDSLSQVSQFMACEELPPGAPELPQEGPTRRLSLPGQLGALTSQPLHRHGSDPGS

Row | Compound | hERG current change (%, negative = inhibition) at 10uM
1 | O=C(NC1CCC(=O)N(CCSc2ccccc2)CC1)OCc1ccccc1 (centres unmarked) | -59.2%
2 | Cc1ccc(-c2cc(C(=O)N3CCN(C(=O)c4ccco4)CC3)[nH]n2)cc1C | 5.83%
3 | COc1ccc(C(CNC(=O)c2cc3ccccc3cc2O)N2CCOCC2)cc1 (centres unmarked) | -3.36%
4 | CCOCCCn1c(=NC(=O)c2cccnc2)c(C(=O)OCC)cc2c(=O)n3ccccc3nc21 | -70.1%
5 | CC1CCN(CCCCOc2ccccc2Br)CC1 | -48.9%
6 | O=C(O)c1ccccc1N1C(=O)C2C3c4ccccc4C(Br)(c4ccccc43)C2C1=O (centres unmarked) | 18.4%
7 | Cc1ccccc1NC(=O)COC(=O)c1cc(=O)c2ccccc2o1 | -67.4%
8 | CC1=C(C#N)C(c2ccccc2)C2=C(N1)c1ccccc1C2=O (centres unmarked) | 1.22%
9 | C=CCNC(=S)N/N=C(\C)c1ccc(-n2ccnc2)cc1 | -43%
10 | CN(CC(=O)Nc1ccc(S(=O)(=O)N2CCCC2)cc1)Cc1c(F)cccc1Cl | -7.41%
11 | O=c1[nH]n2c(C(F)(F)F)cc(C3CC3)nc2c1N=Nc1ccccc1 | 12.2%
12 | CCN1CCN(C(=O)CS(=O)Cc2nc(-c3cccc(C)c3)oc2C)CC1 (centres unmarked) | 3.36%
13 | CC(C)NCCOCCOc1ccc(Cl)cc1Br.O=C(O)C(=O)O | -32.2%
14 | O=C(c1ccc(Cn2c(=O)[nH]c3ccccc3c2=O)cc1)N1CCN(c2ccc(F)cc2)CC1 | -15.5%
15 | O=C(c1cccs1)N1CCN(c2ccc(F)cc2)CC1 | -9.63%
16 | COc1ccccc1NC(=O)CSc1ccc2nnc(-c3ccc(C)cc3)n2n1 | -26.6%
17 | Cc1cc(-n2cccn2)ccc1CN1CCN(C2CCCC2)C(CCO)C1 (centres unmarked) | -73.5%
18 | Cc1ccc(S(=O)(=O)N(C)c2nc3ccccc3n3c(C(C)C)nnc23)cc1 | -28.1%
19 | O=C(Nc1ccc2c(c1)OCO2)c1ccc(COc2ccc3c(c2)CCC3)o1 | 5.22%

Row | Compound | hERG current change (%, negative = inhibition) at 10uM
20 | CCC(Sc1nncn1C)C(=O)Nc1nnc(-c2ccccc2Cl)s1 (centres unmarked) | -11%
21 | Cc1ccc(S(=O)(=O)Nc2cccc(C(=O)NCC(c3ccccc3)N(C)C)c2)cc1F (centres unmarked) | -45.8%
22 | Cc1ccc(CNC(=O)CN2C(=O)NC3(CC(C)CC(C)(C)C3)C2=O)cc1 (centres unmarked) | -3.14%
23 | CCn1c(SCc2cccc(C)c2)nnc1-c1ccccc1 | -32.9%
24 | COc1cccc(-n2ccnc2SCC(=O)Nc2nccs2)c1 | -6.22%
25 | NS(=O)(=O)c1ccc(NC(=S)Nc2ccc(Br)c(Cl)c2)cc1 | 21.3%
26 | Cc1ccccc1C(=O)Nc1c2c(nc3ccccc13)CCCC2 | -5.54%
27 | CC(=N)C1=C(O)CC(C)(C)CC1=O | 1.84%
28 | CCn1cc(CN2CCC(n3nccc3NC(=O)CCOc3ccccc3)CC2)c(C)n1 | 7.84%
29 | CC(=O)O[C@@H]1[C@H](OC(=O)CC(C)C)c2c(ccc3ccc(=O)oc23)OC1(C)C | -67.2%
30 | CC(C)(C)c1ccc(C(=O)/C=C2\NC(=O)CS2)cc1 | -9.16%
31 | Cc1ccc(NC(=O)/C=N/OCC(=O)NCc2ccccc2Cl)cc1 | 2.92%
32 | COc1ccc(NC(=S)N(CCN(C)C)C(C)c2ccco2)cc1 (centres unmarked) | -16.6%
33 | COC(=O)c1c(NC(=O)CCS(=O)(=O)c2ccccc2)sc2c1CCN(C)C2.Cl | -48%
34 | Cc1oc(-c2ccc(Cl)cc2)nc1CS(=O)CC(=O)NC1CC1 (centres unmarked) | 8.75%
35 | Cc1ccc2c(c1)C1CN(C)CCC1N2C(=O)c1cccc(S(=O)(=O)N(C)C)c1.c1ccccc1 (centres unmarked) | -25%
36 | Cc1ccc(Cn2c(=O)c3c(nc4n3CCN4Cc3ccco3)n(C)c2=O)cc1 | -17.9%
37 | Cc1cc(-c2nc(C)c(C(=O)NNS(=O)(=O)c3ccccc3)s2)no1 | 11.9%
38 | CC(C)C(NS(=O)(=O)c1cccs1)C(=O)NCc1ccccc1Cl (centres unmarked) | 0.166%

Row | Compound | hERG current change (%, negative = inhibition) at 10uM
39 | Cc1ccc(CN2CCN(Cc3ccc4c(c3)OCCO4)CC2CCO)cc1 (centres unmarked) | -39.8%
40 | CCOC(=O)N1CCN(C(=O)COc2ccc([N+](=O)[O-])cc2)CC1 | -43%
41 | COc1ccc(/C=C/C(=O)Nc2ccc(C)cc2)cc1S(=O)(=O)N1CCOCC1 | -32.6%
42 | O=C(C[n+]1cccc2ccccc21)c1ccc(Br)cc1.[Br-] | -45.1%
43 | CCOc1ccccc1C(=O)Nc1cc(OC)ccc1OC | -3.8%
44 | Nc1nc(SCC(=O)NCCCO)nc2sc3c(c12)CCC3 | -3.17%
45 | Cc1cc(OCCCCCN2CCCC2)ccc1Cl.O=C(O)C(=O)O | -77.2%
46 | CCOc1ccc(CN2CCCC(C(=O)c3ccccc3OC)C2)cc1 (centres unmarked) | -82%
47 | CCCCOC(=O)Nc1ccc(S(=O)(=O)Nc2ccc([N+](=O)[O-])cc2)cc1 | 9.83%
48 | CCOC(=O)C(Sc1nnc(-c2ccncc2)o1)C(C)=O (centres unmarked) | 27.7%
49 | O=C(CCN=C1NS(=O)(=O)c2ccccc21)OCC(=O)c1ccc(F)cc1 | -3.17%
50 | C(=N\Nc1nc(N2CCOCC2)nc(N2CCOCC2)n1)/c1ccco1 | 30.2%
51 | CN(C)CCCNC(=O)/C(=C\c1ccc(-c2ccc(Br)cc2)o1)NC(=O)c1ccccc1 | -75.1%
52 | Cc1occc1-c1nnc(SCC(=O)Nc2ccccc2)n1Cc1ccccc1 | -76.3%
53 | COc1ccc(S(=O)(=O)N2CCC3(CC2)CC(=O)c2ccccc2O3)cc1 | -24.8%
54 | COC(=O)c1c(N2C(=O)[C@H]3[C@@H](C2=O)[C@]2(C(=O)Nc4c2ccc(C)c4C)N2CCC[C@@H]32)sc(C)c1C | 15.4%
55 | COc1ccc(NC(=O)c2cncn2-c2ccccc2)cc1 | 13.7%
56 | COC(=O)C1=C(N)Oc2cc(C)n(Cc3cccnc3)c(=O)c2C1c1ccc(OC)c(OC)c1 (centres unmarked) | -19%
